An excerpt weighted towards active compounds, which were near 5.7% of everything screened.
HT1080-NT tox = qHTS for induction of synthetic lethality in tumor cells producing 2HG: qHTS for the HT-1080-NT fibrosarcoma cell line. 1.6% of 360,000 active. HT-1080-NT fibrosarcoma viability, CellTiter-Glo ATP luminescence, 48 h. Potency, µM (doses to about 46.1 µM), usual class: cytotoxic;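 further: NT is the 2HG producing partner of a matched IDH1 knockdown line; nearly all actives have a fitted effect of over 55% in size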
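HT-1080-NT; 750 cells/well; 5% FBS RPMI; 48 h compound, 37 degrees C; CellTiter-Glo luminescence; curve fitting and curve-class assignment.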
HT1080 IDH1KD tx = qHTS for induction of synthetic lethality in tumor cells producing 2HG: qHTS for the HT-1080-IDH1KD cell line; HT-1080 IDH1 knockdown viability, ATP luminescence, 48 h; AID 686971, 2013; 2% of 360,000 active; Potency, µM (highest dose often 46.1 µM), usual class: cytotoxic
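In this qHTS, HT-1080 cells depleted of IDH1 are exposed for 48 h at 37 °C to compound titrations. Toxicity is scored from CellTiter-Glo luminescence, with DMSO as full viability and medium alone as none.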
KB-3-1 cytotox = qHTS assay for MDR1-selective chemotherapeutics: Primary screen using the parental adenocarcinoma cell KB-3-1; KB-3-1 viability, CellTiter-Glo ATP luminescence, 72 h; Potency, µM (doses to about 46.1 µM), actives largely listed as cytotoxic; 1.4% of 400,000 active; AID 1347075, 2019; further: nearly all actives have a fitted effect of over 60% in size
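KB-3-1 cells, DMEM (no phenol red) + 10% FBS; compound by pin transfer, 72 h, 37 °C. Readout: CellTiter-Glo luminescence after 10 min. Data normalized, curve-fitted.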
KB-V1 MDR tox = qHTS assay for MDR1-selective chemotherapeutics: Primary screen using the drug-selected MDR subline cells KB-V1. KB-V1 MDR cells viability, CellTiter-Glo, 72 h. Potency, µM (highest dose often 46.1 µM), usual class: cytotoxic. 3.4% of 400,000 active. AID 1347076, 2019; further: nearly all actives have a fitted effect of over 60% in size
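KB-V1, DMEM (no phenol red) + 10% FBS; cpd pin-transferred, titration series; 72 h, 37 degrees C; CellTiter-Glo, luminescence. Data normalized, curve-fit.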
Large screens that a line does not name were inactive; ! = a repeat was not active. The call rests on the fitted dose curve; in most records, active means well fitted curve in the direction sought with a large enough effect; inconclusive means small, poorly fitted or top-dose-only effect, or another doubt; inactive means no such curve, though single readings can be large; an effect the other way counts as inactive or inconclusive.

CC(C)(C)c1ccc(C(=O)NNC(=O)Cc2cccc3ccccc23)cc1	HT1080 IDH1KD tx inconclusive
CS(=O)(=O)N(CC(=O)N1CCN(Cc2ccc3c(c2)OCO3)CC1)Cc1ccc(Cl)cc1	HT1080 IDH1KD tx inconclusive, KB-3-1 cytotox inconclusive, KB-V1 MDR tox inconclusive
CC(C)Oc1cc(-n2c(=S)[nH]c3ccccc3c2=O)c(Cl)cc1Cl	HT1080 IDH1KD tx inconclusive, KB-3-1 cytotox inconclusive, KB-V1 MDR tox 23.1µM
CCCNS(=O)(=O)c1ccc(OCC(=O)N2CCN(Cc3ccccc3)CC2)cc1	KB-3-1 cytotox inconclusive, KB-V1 MDR tox 8.2µM
O=C1NC2C(O)C(O)C(O)C(O)C2c2cc3c(c(O)c21)OCO3 (stereo not given)	HT1080-NT tox 0.461µM, HT1080 IDH1KD tx 0.231µM, KB-3-1 cytotox inconclusive, KB-V1 MDR tox 0.517µM
Nc1ccc(CCN2CCN(c3cccc(C(F)(F)F)c3)CC2)cc1	none
O=c1c2ccccc2nc(/C=C/c2ccccc2)n1-c1ccc(O)cc1	HT1080-NT tox inconclusive, HT1080 IDH1KD tx inconclusive, KB-V1 MDR tox inconclusive
CN1CCN(Cc2cn(C)c3ccccc23)CC1CCO (stereo not given)	KB-V1 MDR tox inconclusive
O=C1NC2C(=CC(O)C(O)C2O)c2cc3c(cc21)OCO3 (stereo not given)	HT1080-NT tox inconclusive, HT1080 IDH1KD tx 1.16µM, KB-3-1 cytotox 3.26µM, KB-V1 MDR tox 2.31µM
O=C(COc1ccc(S(=O)(=O)N2CCOCC2)cc1)N1CCN(Cc2ccc3c(c2)OCO3)CC1	KB-V1 MDR tox 16.4µM
O=C1NC2C(=CC(O)C(O)C2O)c2cc3c(c(O)c21)OCO3 (stereo not given)	HT1080-NT tox 0.731µM, HT1080 IDH1KD tx 0.146µM, KB-3-1 cytotox 0.103µM, KB-V1 MDR tox inconclusive
OCCN1CCN(CCCN2c3ccccc3Sc3ccc(C(F)(F)F)cc32)CC1	HT1080-NT tox 13µM, HT1080 IDH1KD tx 23.1µM, KB-V1 MDR tox inconclusive
CCc1nn2c(=O)c(F)c(N3CCNCC3)nc2s1	none (no result: HT1080-NT tox, HT1080 IDH1KD tx)
CC(=O)O[C@H]1CCC2C3CC[C@H]4[C@@H](O)[C@H](O)CC[C@]4(C)C3CC[C@@]21C (stereo not given in full)	HT1080 IDH1KD tx inconclusive
CCC(c1nnnn1C1CCCCC1)N1CCC2(CC1)C(=O)NCN2c1ccccc1 (stereo not given)	none
O=[N+]([O-])NC1=NCCN1Cc1ccc(Cl)nc1	none
N#CC1c2ccccc2-n2nncc2CN1C(=O)c1ccccc1F (stereo not given)	none
CCC(C)OC(=O)c1c(N)n(Cc2cccs2)c2nc3ccccc3nc12 (stereo not given)	HT1080 IDH1KD tx inconclusive, KB-3-1 cytotox inconclusive
CC1CCCC(C)N1/N=C/c1c[nH]c2ccc(Br)cc12 (stereo not given)	HT1080-NT tox 20.6µM, HT1080 IDH1KD tx inconclusive, KB-3-1 cytotox inconclusive
Cn1cccc1CN1CCN(C(=O)COc2ccccc2)CC1	none
c1ccc(-c2nn(-c3ccccc3)[n+](-c3ccccc3)n2)cc1	HT1080 IDH1KD tx inconclusive, KB-3-1 cytotox 7.31µM
Cc1cccc(C2=NCC(=O)N(CC(=O)NCc3ccco3)c3sc4c(c32)CCCC4)c1	HT1080-NT tox inconclusive, HT1080 IDH1KD tx inconclusive, KB-V1 MDR tox 23.1µM
CC(=O)OC12COC1CC(O)C1(C)C(=O)C(O)C3=C(C)C(O)CC(O)(C(OC(=O)c4ccccc4)C21)C3(C)C (stereo not given)	HT1080-NT tox inconclusive, HT1080 IDH1KD tx inconclusive, KB-3-1 cytotox 0.517µM
Cc1ccc(-c2cc(-c3ccc(C)cc3)[n+](C)o2)cc1	HT1080 IDH1KD tx inconclusive, KB-3-1 cytotox 2.91µM
CC(=O)O[C@@]12CO[C@@H]1C[C@@H](O)[C@@]1(C)C(=O)[C@H](O)C3=C(C)[C@@H](OC(=O)[C@H](O)[C@@H](NC(=O)c4ccccc4)c4ccccc4)C[C@@](O)([C@@H](OC(=O)c4ccccc4)C12)C3(C)C (stereo not given in full)	HT1080-NT tox 0.206µM, HT1080 IDH1KD tx 0.013µM, KB-3-1 cytotox 0.0103µM
CCOC(=O)CNC(=O)N1Cc2ccccc2-n2nncc2C1	none
c1ccc(CCN2CCOCC2)cc1	none (no result: HT1080-NT tox, HT1080 IDH1KD tx)
NCC(=O)c1cccc([N+](=O)[O-])c1	none (no result: HT1080-NT tox, HT1080 IDH1KD tx)
CC(=O)O[C@@]12CO[C@@H]1C[C@H](OC1OCC(O)C(O)C1O)[C@@]1(C)C(=O)[C@H](O)C3=C(C)[C@@H](OC(=O)[C@H](O)[C@@H](NC(=O)c4ccccc4)c4ccccc4)C[C@@](O)([C@@H](OC(=O)c4ccccc4)C12)C3(C)C (stereo not given in full)	HT1080-NT tox 3.26µM, HT1080 IDH1KD tx 5.8µM, KB-3-1 cytotox 1.03µM
Nc1c(C(=O)OCc2ccccc2)c2nc3ccccc3nc2n1Cc1cccs1	HT1080-NT tox inconclusive, HT1080 IDH1KD tx inconclusive, KB-V1 MDR tox 5.17µM
Cc1cccc(-n2c(/C=C/c3cccc4ccccc34)nc3ccccc3c2=O)c1	KB-V1 MDR tox inconclusive (no result: HT1080-NT tox, HT1080 IDH1KD tx)
CCCCCC(=O)N[C@@H](c1ccccc1)[C@@H](O)C(=O)O[C@H]1C[C@@]2(O)[C@@H](OC(=O)c3ccccc3)C3[C@](C)(C(=O)[C@H](O)C(=C1C)C2(C)C)[C@@H](OC1OCC(O)C(O)C1O)C[C@H]1OC[C@@]31OC(C)=O (stereo not given in full)	HT1080-NT tox 2.59µM, HT1080 IDH1KD tx 1.84µM, KB-3-1 cytotox 0.206µM
C[C@H](CO)N1C[C@H](C)[C@@H](CN(C)C(=O)Oc2ccccc2)OCc2cnnn2CCCC1=O	none
O=C1NC(=S)NC(=O)C1c1ccccc1	none
C=CC[C@@H](CC/C=C/C=C/CC/C=C\[C@@H]1CSC([C@@H]2C[C@@H]2C)=N1)OC	HT1080-NT tox 2.31µM, HT1080 IDH1KD tx 2.06µM
CC1CC(C)CC(C)C(O)C(C#N)=CC=CCC(C2CCCC2C(=O)O)OC(=O)CC(O)C(C)C1 (stereo not given)	HT1080-NT tox 0.0092µM, HT1080 IDH1KD tx 0.184µM, KB-3-1 cytotox 1.16µM, KB-V1 MDR tox 6.51µM
CC(C)(C)NS(=O)(=O)c1ccc(OCC(=O)N2CCN(Cc3ccccc3)CC2)cc1	KB-V1 MDR tox inconclusive
O=C(c1cc(Cl)cc(Cl)c1)N1Cc2ccccc2-n2nncc2C1	none
O=C1NCN(c2ccccc2)C12CCN(C(c1nnnn1-c1ccc3c(c1)OCCO3)C1CC1)CC2 (stereo not given)	HT1080-NT tox inconclusive, HT1080 IDH1KD tx inconclusive, KB-V1 MDR tox inconclusive
O=c1c2ccccc2nc(/C=C/c2ccc([N+](=O)[O-])o2)n1-c1ccc(O)cc1	HT1080-NT tox inconclusive, HT1080 IDH1KD tx 2.59µM, KB-3-1 cytotox inconclusive, KB-V1 MDR tox inconclusive
CC1=CC(O)C(O)C2(C)C1CC1OC(=O)CC3C(C)C(O)C(=O)C2C13CO (stereo not given)	KB-3-1 cytotox 18.4µM
Cn1nc(-c2ccc(OCC(=O)N3CCN(Cc4ccccc4)CC3)cc2)c2ccccc2c1=O	KB-3-1 cytotox 5.8µM!, KB-V1 MDR tox 0.651µM!

Bioassay records: PubChem BioAssay, National Center for Advancing Translational Sciences (NCATS)
